The subject of experiment [1] is TRPC4 beta (transient receptor potential cation channel C4), mouse. Nature of the experiment: activators of mouse TRPC4 channel, confirmation, cell-based, Fluo4 calcium, HEK293 TRPC4beta/mu-opioid, duplicates, 10 µM (AID 2426). As to conditions: Fluo4 calcium fluorescence, at 10 µM; hits give high values.
Experiment [2] relates to transient receptor potential cation channel C4 beta (TRPC4), mouse. Nature of the experiment: activators of mouse TRPC4 channel, confirmation, cell-based, second round, Fluo4, HEK293 TRPC4beta/mu-opioid, 1 µM (AID 2461;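 active = primary screen active and over 50% activation in each of two duplicate runs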). Conditions: Fluo4 calcium fluorescence, at 1 µM; hits give high values.
The test system of experiment [3] is TRPC4 (transient receptor potential cation channel C4 beta), mouse. Nature of the experiment: positive allosteric modulators of mouse TRPC4, confirmation, cell-based, second round, Fluo-4, HEK293 TRPC4beta/mu-opioid, 1 µM (AID 2554;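 active = primary screen hit whose fluorescence ratio, in both repeats, exceeds the weak agonist control mean by 3 SD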). Conditions: DAMGO EC20, Fluo-4 calcium flux, at 1 µM; hits give high values. For orientation: A change in cytosolic calcium serves as a functional read-out for many receptors and channels.

Experiment [4] deals with TRPC4 beta (transient receptor potential cation channel C4), mouse. Nature of the experiment: positive allosteric modulators of mouse TRPC4, confirmation, cell-based, Fluo-4, HEK293 TRPC4beta/mu-opioid (AID 2555;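 active = primary screen hit whose calcium fluorescence ratio, in both repeats, exceeds the weak agonist control mean by 3 SD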). As to conditions: DAMGO EC20, Fluo-4 calcium flux, at 10 µM; hits give high values.
Experiment [5] deals with Short transient receptor potential channel 4 (Mus musculus) (UniProt Q9QUQ5). Nature of the experiment: inhibitors of mouse TRPC4 channel, confirmation, cell-based, Fluo4, HEK293 TRPC4beta/mu-opioid (AID 2636;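 active = calcium signal cut by more than 3 SD below the full-agonist control yet still positive, in both repeats and the earlier primary screen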). As to conditions: DAMGO, Fluo4 calcium flux, at 10 µM; hits give high values.
Sequence of Short transient receptor potential channel 4 (Mus musculus) (Q9QUQ5 whole entry, looked up): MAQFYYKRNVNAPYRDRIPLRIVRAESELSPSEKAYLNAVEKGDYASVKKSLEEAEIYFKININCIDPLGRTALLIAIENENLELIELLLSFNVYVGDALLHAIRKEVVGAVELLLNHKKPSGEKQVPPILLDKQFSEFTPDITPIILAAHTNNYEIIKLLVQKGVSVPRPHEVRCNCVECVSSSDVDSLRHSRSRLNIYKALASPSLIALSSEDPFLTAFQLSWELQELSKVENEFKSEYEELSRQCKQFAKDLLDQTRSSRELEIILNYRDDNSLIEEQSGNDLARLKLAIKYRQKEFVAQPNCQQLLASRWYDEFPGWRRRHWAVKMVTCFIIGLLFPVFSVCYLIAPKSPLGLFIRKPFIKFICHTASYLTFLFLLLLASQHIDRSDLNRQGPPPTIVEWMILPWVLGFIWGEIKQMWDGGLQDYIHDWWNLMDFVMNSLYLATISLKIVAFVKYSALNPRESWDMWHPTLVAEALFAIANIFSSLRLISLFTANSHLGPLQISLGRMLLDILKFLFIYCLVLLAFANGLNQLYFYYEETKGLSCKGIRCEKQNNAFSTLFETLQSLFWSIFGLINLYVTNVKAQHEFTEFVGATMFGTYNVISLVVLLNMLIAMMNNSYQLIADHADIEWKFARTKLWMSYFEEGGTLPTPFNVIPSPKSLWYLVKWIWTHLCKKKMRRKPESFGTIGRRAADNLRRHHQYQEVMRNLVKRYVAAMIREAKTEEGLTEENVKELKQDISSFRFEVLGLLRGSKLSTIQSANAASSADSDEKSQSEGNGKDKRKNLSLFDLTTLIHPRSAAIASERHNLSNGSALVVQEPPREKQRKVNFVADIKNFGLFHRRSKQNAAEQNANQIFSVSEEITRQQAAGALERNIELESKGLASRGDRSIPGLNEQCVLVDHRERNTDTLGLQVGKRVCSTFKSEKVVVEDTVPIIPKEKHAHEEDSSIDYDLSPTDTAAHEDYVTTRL
The target is the same in experiment [6]. Nature of the experiment: inhibitors of mouse TRPC4 channel, confirmation, cell-based, second round, Fluo4, HEK293 TRPC4beta/mu-opioid, 1 µM (AID 2637;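 active = calcium signal ratio cut to more than 3 SD under the fully stimulated control mean yet still positive, in both repeats and the primary screen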;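 as to inhibition: percent of integrated ratio relative to wells lacking test compound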). Conditions: Fluo4 calcium flux, DAMGO, at 1 µM; hits give high values.
For experiment [7] the target is unchanged. Nature of the experiment: mouse TRPC4 channel activators, dose response, cell-based, HEK293 TRPC4/mu-opioid, Fluo-4 calcium (AID 434937;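 active = primary screen activator hit with a dose response curve and TRPC4 channel activation at any tested dose; inactive = no activation, no dose response, or not a primary hit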).
The target is the same in experiment [8]. Nature of the experiment: TRPC4 positive allosteric modulators, dose response, cell-based, HEK293 TRPC4/mu-opioid, Fluo-4 calcium, EC20 DAMGO (AID 434941;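 active = earlier screen potentiator hit that boosts the TRPC4 ion channel at some dose, with a dose response; inactive = no potentiation, no dose response, or not a prior hit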;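 also: calcium entry triggered by an EC20 dose of DAMGO at the co-expressed mu-opioid receptor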).
In experiment [9] the target is Short transient receptor potential channel 6 (Mus musculus) (UniProt Q61143). Nature of the experiment: inhibition of mouse TRPC6 channel, confirmation, selectivity assay for TRPC4 inhibitor project, cell-based, HEK293, membrane potential dye, duplicate (AID 434948;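 active = active in primary screen and both duplicates, each dropping signal beyond three positive-control SD with fluorescence still positive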). Conditions: HEK293 TRPC6, membrane potential dye fluorescence, at 10 µM, stimulated with maximal-effect acetylcholine; hits give high values.
Sequence of Short transient receptor potential channel 6 (Mus musculus) (Q61143 whole entry, looked up): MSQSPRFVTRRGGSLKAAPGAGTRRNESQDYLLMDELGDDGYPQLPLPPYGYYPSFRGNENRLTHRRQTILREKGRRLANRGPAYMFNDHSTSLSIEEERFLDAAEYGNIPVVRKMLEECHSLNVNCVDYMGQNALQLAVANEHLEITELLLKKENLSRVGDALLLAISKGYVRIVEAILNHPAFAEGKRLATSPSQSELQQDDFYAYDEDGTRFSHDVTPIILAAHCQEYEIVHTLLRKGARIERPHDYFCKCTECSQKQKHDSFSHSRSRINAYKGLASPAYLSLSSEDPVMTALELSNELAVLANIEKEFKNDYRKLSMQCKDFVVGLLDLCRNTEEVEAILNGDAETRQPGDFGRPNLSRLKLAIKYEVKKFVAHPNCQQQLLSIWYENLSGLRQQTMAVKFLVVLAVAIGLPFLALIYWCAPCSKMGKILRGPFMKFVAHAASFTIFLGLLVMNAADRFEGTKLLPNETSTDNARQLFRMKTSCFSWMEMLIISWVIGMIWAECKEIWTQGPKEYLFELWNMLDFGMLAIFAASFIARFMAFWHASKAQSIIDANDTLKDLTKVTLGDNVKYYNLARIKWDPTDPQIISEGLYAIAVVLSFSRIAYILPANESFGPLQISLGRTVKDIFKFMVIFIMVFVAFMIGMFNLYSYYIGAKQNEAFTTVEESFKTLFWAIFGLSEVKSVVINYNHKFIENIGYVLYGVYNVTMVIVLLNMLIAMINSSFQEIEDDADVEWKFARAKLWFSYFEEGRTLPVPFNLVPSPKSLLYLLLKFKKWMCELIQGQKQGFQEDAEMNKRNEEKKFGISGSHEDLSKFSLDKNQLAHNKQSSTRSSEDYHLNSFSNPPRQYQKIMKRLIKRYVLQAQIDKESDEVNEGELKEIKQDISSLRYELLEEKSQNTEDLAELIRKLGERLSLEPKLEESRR

For experiment [10] the target is unchanged. Nature of the experiment: activation of mouse TRPC6 channel, confirmation, selectivity assay for TRPC4 activator project, cell-based, HEK293, membrane potential dye, duplicate (AID 434950;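 active = membrane potential signal rise above negative control mean plus 3 SD in both duplicates, also active in the earlier TRPC4 screen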). Conditions: HEK293 TRPC6, membrane potential fluorescence, at 10 µM; hits give high values.
Experiment [11] shares this target. Nature of the experiment: TRPC6 potentiation by TRPC4 potentiator hits, confirmation, selectivity assay for TRPC4 potentiator project, HEK293 cells, membrane potential dye, duplicate (AID 434952;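 active = compound raising the membrane signal above positive-control mean plus 3 SD in both repeats, and a primary screen hit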). Conditions: HEK293 TRPC6, membrane potential dye fluorescence, at 10 µM, maximal acetylcholine added after compound; hits give high values.
For experiment [12], the target named is Short transient receptor potential channel 4 (Mus musculus) (UniProt Q9QUQ5). Nature of the experiment: calcium flux activators in TRPC4/5HT1a cells, counter-screen for TRPC4 activator project, cell-based, second counter screen, HEK293 TRPC4/5HT1a, Fluo-4 (AID 434977;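 active = calcium signal rise above buffer-control mean plus 5 SD in both duplicates, and also a hit in the primary screen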). Conditions: Fluo-4 calcium flux, at 10 µM; hits give high values.
A short description of experiment [13]: calcium flux inhibitors in TRPC4/5HT1a cells, confirmation, counter-screen for TRPC4 inhibitor project, cell-based, second counter screen, HEK293 TRPC4/5HT1a, Fluo-4 (AID 434978;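 active = primary screen active whose calcium signal fell more than 3 SD beyond the full-serotonin control mean in both duplicate plates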;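 as to outcome: serotonin given first at submaximal then at maximal dose after compound preincubation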). Conditions: Fluo-4 calcium flux, at 10 µM, serotonin added to trigger calcium flux; hits give high values.
The test system of experiment [14] is TRPC4 (mouse), co-expressed with 5HT1a in HEK293. Nature of the experiment: calcium flux potentiators in TRPC4/5HT1a cells, confirmation, counter-screen for TRPC4 potentiator project, cell-based, second counter screen, HEK293 TRPC4/5HT1a, Fluo-4 (AID 434979;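 active = signal rise over 3 SD above mean of control wells given weak agonist, in both repeats and first screen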). Conditions: Fluo-4 calcium flux, at 10 µM, serotonin added at its EC20 dose; hits give high values.
Experiment [15] can be described thus: calcium flux activation in mu-opioid HEK293 cells, confirmation, counter-screen for TRPC4 activator project, cell-based, HEK293 mu-opioid receptor line (AID 449723;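 active = hit in primary screen, with calcium signal over 5 SD above buffer well mean in both duplicates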;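 also: counter screen cells carry the mu-opioid receptor alone and lack TRPC4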). As to conditions: Fluo-4 calcium fluorescence, at 10 µM; hits give high values.
Experiment [16] can be described thus: calcium flux enhancement in mu-opioid HEK293 cells, confirmation, counter-screen for TRPC4 allosteric potentiator project, cell-based, HEK293 mu-opioid receptor line (AID 449724;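 active = calcium signal rise more than 3 SD above the low-dose agonist control mean, in both duplicate plates and the primary screen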;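 also: HEK293 cells carrying mu-opioid receptor only with no TRPC4 channel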). As to conditions: Fluo-4 calcium flux, at 10 µM, compound added before EC20 DAMGO stimulus; hits give high values.

For some assays here: Results with a measured potency or affinity are listed apart. Active and inactive are the calls of the source.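 The calls were made as follows, unless noted: active = fluorescence ratio normalized to control raised more than 50% in primary screen plus both repeat runs; inactive = the rest.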

Usually inhibition stands for the change of the read-out against control, counted positive when it falls.

With `Cc1ccc(NC(=O)CNc2ccccc2CN(C)C2CCCCC2)cc1`, the result in experiment [1], in experiment [2], in experiment [3], in experiment [4], in [6] and in [7] was inactive. Moreover, the outcome in experiment [8], in [9], in experiment [10], in experiment [11], in experiment [12] and in experiment [14] was inactive. In addition, the outcome in experiment [15] and in experiment [16] was inactive. The inhibition is 76% (active) in experiment [5] and 33.5% (active) in experiment [13].

Turning to `CC(=O)N(c1ccc(Cl)cc1)c1c[nH]c2ccccc12`, the outcome in [1], in experiment [2], in [3], in experiment [4], in experiment [6] and in experiment [7] was inactive. Also, the outcome in experiment [8], in [9], in [10], in experiment [11], in [12] and in experiment [14] was inactive. For the same compound, the result in experiment [15] and in experiment [16] was inactive. In addition, the inhibition in experiment [5] was 94% (active); in [13], 22.3% (active).

On to `CC(C)C(NC(=O)c1ccc(C(C)(C)C)cc1)C(=O)NCC(c1ccccc1)N(C)C` (centres undefined), for which the outcome in experiment [1], in [2], in experiment [3], in [4], in [7] and in [8] was inactive. Also, the call in [9], in experiment [10], in experiment [11], in [12], in [13] and in [14] was inactive. Further, the result in [15] and in experiment [16] was inactive. The figures for the inhibition in experiment [5] and in experiment [6] were 82% (active) and 70% (active), respectively.

In the case of `CCc1ccc2nc3nc(C)cc(C)c3c(N)c2c1`, the result in [1], in experiment [2], in [3], in experiment [4], in experiment [7] and in experiment [8] was inactive. Besides, the call in experiment [10], in experiment [11], in experiment [12], in [14], in experiment [15] and in experiment [16] was inactive. The inhibition in [5] was 96% (active); in experiment [6], 41% (active); in experiment [9], 27% (active); in [13] it was 15.6% (active).

As for `CCCCC(=O)N(c1ccc(C(=O)O)cc1)c1nc(-c2ccc(Cl)cc2)c(CC)s1`, the result in experiment [1], in experiment [2], in [3], in experiment [4], in [6] and in [7] was inactive. The outcome in [8], in experiment [9], in [10], in experiment [11], in experiment [12] and in experiment [14] was inactive. Moreover, the result in experiment [15] and in [16] was inactive. Also, the inhibition in experiment [5] was 52% (active); in [13], 17.1% (active).

Take `COc1ccc(C(CNC(=O)c2oc3ccc(F)cc3c2C)N2CCCCC2)cc1` (centres undefined): the result in experiment [1], in experiment [2], in [3], in experiment [4], in experiment [6] and in experiment [7] was inactive. Also, the result in [8], in experiment [9], in experiment [10], in [11], in experiment [12] and in experiment [13] was inactive. Besides, the result in [14], in experiment [15] and in experiment [16] was inactive. The inhibition in experiment [5] is 98% (active).

As for `Cc1cccc(Cn2c(C(C)(C)C)cc3cccnc32)c1`, the outcome in [1], in experiment [2], in experiment [3], in experiment [4], in [7] and in [8] was inactive. Moreover, the call in experiment [10], in experiment [11], in experiment [12], in experiment [14], in [15] and in experiment [16] was inactive. Further, the inhibition in [5] is 95% (active); in [6] it was 72% (active); in [9], 59.5% (active); in [13], 19.4% (active).

For the compound `Cc1cccc2cc(CN(Cc3nnnn3Cc3ccccc3)C3CCCC3)c(=O)[nH]c12`, the outcome in experiment [1], in [2], in experiment [3], in experiment [4], in experiment [7] and in [8] was inactive. Further, the call in experiment [9], in experiment [10], in experiment [11], in experiment [12], in [13] and in [14] was inactive. Also, the outcome in experiment [15] and in experiment [16] was inactive. For the same compound, the inhibition in experiment [5] is 91% (active); in experiment [6], 63% (active).

Regarding `CSc1nsc(NC(=O)Cc2ccccc2)n1`, the outcome in [1], in experiment [2], in experiment [3], in [4], in experiment [6] and in experiment [7] was inactive. Also, the result in experiment [8], in experiment [9], in experiment [10], in experiment [11], in [12] and in [13] was inactive. For the same compound, the outcome in [14], in experiment [15] and in experiment [16] was inactive. Besides, the inhibition in [5] was 93% (active).

`Cc1cc(OCC(=O)Nc2ccc(N3CCN(C)CC3)cc2)ccc1Cl`: the result in experiment [1], in [2], in [3], in experiment [4], in experiment [6] and in [7] was inactive. For the same compound, the result in experiment [8], in [9], in experiment [10], in [11], in experiment [12] and in experiment [13] was inactive. Further, the outcome in experiment [14], in experiment [15] and in experiment [16] was inactive. Moreover, the inhibition in experiment [5] is 79% (active).

As to `Cc1cccc(CCN(C(=O)c2snc(C(N)=O)c2N)C(C(=O)NCC2CCCO2)c2ccc(F)cc2)c1` (centres undefined), the result in experiment [1], in [2], in experiment [3], in experiment [4], in experiment [7] and in experiment [8] was inactive. For the same compound, the outcome in experiment [9], in experiment [10], in [11], in experiment [12], in experiment [14] and in experiment [15] was inactive. In addition, the result in experiment [16] was inactive. Besides, the inhibition was 74% (active) in experiment [5], 68% (active) in [6] and 46.3% (active) in experiment [13].

Take `Cc1cc(C(=O)N/N=C\c2cc(C(C)(C)C)ccc2O)n[nH]1`: the result in experiment [1], in experiment [2], in experiment [3], in experiment [4], in experiment [6] and in experiment [7] was inactive. Moreover, the result in experiment [8], in experiment [9], in [10], in experiment [11], in experiment [12] and in [14] was inactive. For the same compound, the result in experiment [15] and in [16] was inactive. The inhibition in experiment [5] is 84% (active); in [13] it was 24.2% (active).

In the case of `Cc1cc(-c2csc3ncnc(N4CCN(C)CC4)c23)cc(C)c1C`, the result in [1], in experiment [2], in experiment [3], in [4], in experiment [7] and in experiment [8] was inactive. Besides, the call in experiment [9], in experiment [10], in [11], in experiment [12], in experiment [14] and in experiment [15] was inactive. In addition, the result in experiment [16] was inactive. The inhibition was 84% (active) in experiment [5], 49% (active) in [6] and 16.6% (active) in experiment [13].

For `CCOC(=O)C1=C(C)NC(=O)CC1c1cc2c(cc1[N+](=O)[O-])OCO2` (centres undefined), the result in [1], in experiment [2], in [3], in experiment [4], in experiment [7] and in [8] was inactive. Besides, the result in [9], in experiment [10], in experiment [11], in experiment [12], in experiment [14] and in experiment [15] was inactive. In addition, the result in experiment [16] was inactive. For the same compound, the inhibition in experiment [5] was 71% (active); in [6], 40% (active); in experiment [13] it was 20.2% (active).
